Records with an inconclusive call do not appear. Where a structure was tested more than once in an assay, its records may differ in their call. Calls of active or inactive are those of the source. The calls were made as follows, unless noted: active = hit-call score of the fitted dose curve at least 0.9, where 1 is the maximum; inconclusive = response in the unintended direction; inactive = score below 0.9.
Test system: not listed separately
Experiment: CCTE_Shafer_MEA_dev_network_spike_number: CCTE's Neural Network Formation Assay for Number of Network Spikes, Shafer Lab (AID 2284048; active = hit-call score of the fitted dose curve at least 0.9, where 1 is the maximum; inactive = score below 0.9;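 also: synchronized bursts across electrodes counted on days 5 7 9 12 and integrated as AUC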;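 as to AC50: fit as a loss of signal meaning fewer network spikes than DMSO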)
Procedure, shortened: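 Developing networks of primary rat cortical neurons are treated over 12 days starting at plating, with media and compound fully replaced on DIV 5 and 9. Network spike counts from four recording days are integrated as trapezoidal AUC.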

Structure (SMILES)	outcome	AC50
Cc1cc(=O)[nH]c(=S)[nH]1	inactive	–
O=c1[nH]cc(F)c(=O)[nH]1	–	0.974 µM (active)
FC(F)(F)C(F)(F)C(F)(F)C(F)(F)C(F)(F)C(F)(F)CCI	inactive	–
OC[C@@H](O)[C@@H](O)[C@H](O)[C@H](O)CO	inactive	–
CC(C)c1ccc(C(=O)N=C(N)N)cc1S(C)(=O)=O	inactive	–
C[Si]1(C)O[Si](C)(C)O[Si](C)(C)O[Si](C)(C)O1	inactive	–
C=CCc1ccc(O)c(OC)c1	inactive	–
CC(=O)Oc1ccccc1C(=O)O	inactive	–
CCCc1cc(=O)[nH]c(=S)[nH]1	inactive	–

Test system: DIO2 (gene 1734)
Experiment: CCTE_GLTED_hDIO2: CCTE's human Deiodinase 2 (DIO2) Inhibition Assay, Great Lakes Toxicology and Ecology Division (GLTED) Lab (AID 2284050)
Procedure, shortened: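 In this cell-free test, chemicals are exposed to human deiodinase type 2 for 3 hours. Released iodide is determined spectrophotometrically via the Sandell-Kolthoff method, and signal loss relative to DMSO is fitted.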

Structure (SMILES)	AC50	outcome
CCCCC(CC)COC(=O)CC(C(=O)OCC(CC)CCCC)S(=O)(=O)O (stereo not given)	85.1 µM (active)	–
CC1=C(/C=C/C(C)=C/C=C/C(C)=C/CO)C(C)(C)CCC1	47 µM (active)	–
COc1cc(-c2nc(NC(=O)c3cc4cc(C)cc(C)c4n3CC(=O)O)sc2CCC2CCCCC2)c(OC)cc1Cl	–	inactive
CCCCCCCCCCCCCO	–	inactive
CC=Cc1ccc(O)c(OC)c1	68 µM (active)	–
CN[C@H]1CC[C@@H](c2ccc(Cl)c(Cl)c2)c2ccc(S(N)(=O)=O)cc21	49.3 µM (active)	–

Test system: not listed separately
Experiment: CCTE_Shafer_MEA_dev_network_spike_duration_std: CCTE's Neural Network Formation Assay for Standard Deviation of Network Spike Duration, Shafer Lab (AID 2284052; active = hit-call score of the fitted dose curve at least 0.9, where 1 is the maximum; inactive = score below 0.9;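 also: area under curve of spike duration SD across recording days 5 to 12; hits are decreases in network spike duration SD versus DMSO vehicle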)
Procedure, shortened: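 Primary rat cortical neurons on PEI-coated 16-electrode MEA wells, exposed from plating day 0 through day 12 with compound renewed at DIV 5 and 9. Network spike duration SD recorded on days 5, 7, 9, 12, collapsed as trapezoidal AUC; loss-of-signal fit versus DMSO.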

Structure (SMILES)	outcome	AC50
Cc1cc(=O)[nH]c(=S)[nH]1	inactive	–
O=c1[nH]cc(F)c(=O)[nH]1	–	2.01 µM (active)
FC(F)(F)C(F)(F)C(F)(F)C(F)(F)C(F)(F)C(F)(F)CCI	inactive	–
OC[C@@H](O)[C@@H](O)[C@H](O)[C@H](O)CO	inactive	–
CC(C)c1ccc(C(=O)N=C(N)N)cc1S(C)(=O)=O	inactive	–
C[Si]1(C)O[Si](C)(C)O[Si](C)(C)O[Si](C)(C)O1	inactive	–
C=CCc1ccc(O)c(OC)c1	inactive	–
CC(=O)Oc1ccccc1C(=O)O	inactive	0.0101 µM (active)
CCCc1cc(=O)[nH]c(=S)[nH]1	inactive	–

Test system: not listed separately
Experiment: CCTE_Shafer_MEA_dev_per_network_spike_spike_number_mean: CCTE's Neural Network Formation Assay for Mean Number of Spikes in a Network Spike, Shafer Lab (AID 2284053; active = hit-call score of the fitted dose curve at least 0.9, where 1 is the maximum; inactive = score below 0.9;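 as to AC50: fitted as decrease in spikes per network spike relative to DMSO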)
Procedure, shortened: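 Primary rat cortical neurons on 48-well, 16-electrode MEA plates were exposed from plating to DIV 12, with dosing renewed on DIV 5 and 9. Spikes per network spike (0.05 s peak window) were recorded on DIV 5, 7, 9 and 12 and collapsed as trapezoidal AUC versus DMSO.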

Structure (SMILES)	outcome	AC50
Cc1cc(=O)[nH]c(=S)[nH]1	inactive	–
O=c1[nH]cc(F)c(=O)[nH]1	–	0.913 µM (active)
FC(F)(F)C(F)(F)C(F)(F)C(F)(F)C(F)(F)C(F)(F)CCI	inactive	–
OC[C@@H](O)[C@@H](O)[C@H](O)[C@H](O)CO	inactive	–
CC(C)c1ccc(C(=O)N=C(N)N)cc1S(C)(=O)=O	inactive	–
C[Si]1(C)O[Si](C)(C)O[Si](C)(C)O[Si](C)(C)O1	inactive	–
C=CCc1ccc(O)c(OC)c1	inactive	–
CC(=O)Oc1ccccc1C(=O)O	inactive	–
CCCc1cc(=O)[nH]c(=S)[nH]1	inactive	25 µM (active)

Test system: DIO3 (gene 1735)
Experiment: CCTE_GLTED_hDIO3: CCTE's human Deiodinase 3 (DIO3) Inhibition Assay, Great Lakes Toxicology and Ecology Division (GLTED) Lab (AID 2284055);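 also: potency is for inhibition seen as loss of released iodide signal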
Description: CCTE_GLTED_hDIO3 is a cell-free, single-readout assay designed to test the inhibitory activity of chemicals toward human iodothyronine Deiodinase type 3 (DIO3) enzyme. Enzyme is incubated in presence of test chemical for 3 hours during which uninhibited enzyme liberates free iodide from substrate. Free iodide is measured in a second step using the Sandell-Kolthoff method.CCTE_GLTED_hDIO3 is the assay component measured from the CCTE_GLTED_hDIO3 assay. It is designed to make measurements of enzyme activity, a form of enzyme reporter, as detected with absorbance signals by spectrophotometry.Data from the assay component CCTE_GLTED_hDIO3 was analyzed into 1 assay endpoint. This assay endpoint, CCTE_GLTED_hDIO3, was analyzed in the positive analysis fitting direction relative to DMSO as the negative control and baseline of activity. Using a type of enzyme reporter, loss-of-signal activity can be used to understand changes in the enzymatic activity as they relate to the gene DIO3. Furthermore, this assay endpoint can be referred to as a primary readout, because the performed assay has only produced 1 assay endpoint. To generalize the intended target to other relatable targets, this assay endpoint is annotated to the 'deiodinase' intended target family, where the subfamily is 'deiodinase Type 3'.
[…] assay, developed at Great Lakes Toxicology and Ecology Division (GLTED) within the EPA's Center for Computational Toxicology and Exposure (CCTE), is designed to test the chemicals' ability to inhibit DIO3. Assay uses human deiodinase type 3 (DIO3) enzyme produced with adenovirus expression system. Assay is based on iodide release measured by the Sandell-Kolthoff method and is run in 96-well plate format with assay plates run in triplicate (n=3). The method used for the deiodinase assay was largely based on Renko et al. (2012, 2015). These works describe the utilization of the SK reaction to measure deiodinase-liberated iodide in a 96-well-plate format. The SK reaction is based on the reduction of the yellow-colored cerium IV to the non-colored cerium III by arsenic, with the rate of this reaction increased in the presence of iodide in a concentration-dependent manner (Sandell and Kolthoff, 1937). Iodinated test chemicals can interfere as competitive inhibitors, or if the stock chemical has contaminating free-iodide present. Other chemicals, e.g.: nitrite, iron, and thiocyanate can interfere with the Sandell-Kolthoff reaction (see Sandell and Kolthoff, 1937).

Structure (SMILES)	AC50
CCCCC(CC)COC(=O)CC(C(=O)OCC(CC)CCCC)S(=O)(=O)O (stereo not given)	92.2 µM (active)
CC1=C(/C=C/C(C)=C/C=C/C(C)=C/CO)C(C)(C)CCC1	28.3 µM (active)
COc1cc(-c2nc(NC(=O)c3cc4cc(C)cc(C)c4n3CC(=O)O)sc2CCC2CCCCC2)c(OC)cc1Cl	8.64 µM (active)
CCCCCCCCCCCCCO	51.8 µM (active)
CC=Cc1ccc(O)c(OC)c1	14.9 µM (active)
CN[C@H]1CC[C@@H](c2ccc(Cl)c(Cl)c2)c2ccc(S(N)(=O)=O)cc21	45.9 µM (active)

Test system: not listed separately
Experiment: CCTE_Shafer_MEA_dev_LDH: CCTE's Lactate Dehydrogenase Assay for Cytotoxicity in the Neural Network Formation Assay, Shafer Lab (AID 2284068);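 also: exposure for twelve days from plating with re-dosing on DIV 5 and 9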
Procedure, shortened: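 Primary rat cortical neurons were plated on PEI/laminin MEA plates and exposed from day 0 for twelve days, with compound renewed at DIV 5 and 9. Cytotoxicity was determined by spectrophotometric LDH assay relative to DMSO.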

Structure (SMILES)	AC50	outcome
O=c1[nH]cc(F)c(=O)[nH]1	2.48 µM (active)	–
CC(C)c1ccc(C(=O)N=C(N)N)cc1S(C)(=O)=O	–	inactive
C=CCc1ccc(O)c(OC)c1	–	inactive
CC(=O)Oc1ccccc1C(=O)O	–	inactive
CCCc1cc(=O)[nH]c(=S)[nH]1	23.8 µM (active)	inactive

Test system: not listed separately
Experiment: CCTE_Shafer_MEA_acute_AB: CCTE's Alamar Blue Assay for Cytotoxicity in the Neural Acute Assay, Shafer Lab (AID 2284069);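 also: active compounds lower the viability signal compared with DMSO wells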
Procedure, shortened: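 Primary rat cortical neurons on MEA plates, exposed acutely after baseline recording on day 13 or 15 post-plating. Viability by CellTiter Blue resazurin reduction (1:6 reagent dilution), fluorescence 544/590 nm; loss of signal versus DMSO.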

Structure (SMILES)	outcome
Nc1nc(N)c2nc(CNc3ccc(C(=O)N[C@@H](CCC(=O)O)C(=O)O)cc3)cnc2n1	inactive
Cc1ccc(C(C)C)c(O)c1	inactive
COc1ccc2c(c1)c(CC(=O)O)c(C)n2C(=O)c1ccc(Cl)cc1	inactive
CC(C)(C)c1cc(O)c(C(C)(C)C)cc1O	inactive
CCOC(=O)C(C)(C)Oc1ccc(Cl)cc1	inactive
COc1ccc(S(=O)(=O)N2C(=O)[C@@](c3ccccc3OC)(N3C[C@H](O)C[C@H]3C(=O)N(C)C)c3cc(Cl)ccc32)c(OC)c1	inactive
FC(F)(F)C(F)(F)C(F)(F)C(F)(F)C(F)(F)C(F)(F)CCI	inactive
C=CCOC(=O)c1ccccc1C(=O)OCC=C	inactive
CNCc1cc(F)ccc1Oc1ccc(Cl)c(Cl)c1	inactive
CCCCCCCCCCCCCCCCCC(=O)O	inactive
Clc1cc(Cl)c(Cl)cc1Cl	inactive
c1cc(-c2ccncc2)ccn1	inactive
Cc1ccc(C)c(O)c1C	inactive
Cc1ccc2ncccc2c1	inactive
Nc1ccccc1N	inactive
CN[C@H]1CC[C@@H](c2ccc(Cl)c(Cl)c2)c2ccc(S(N)(=O)=O)cc21	inactive
C=CCc1ccc(O)c(OC)c1	inactive
NS(=O)(=O)c1cc2c(cc1Cl)NCNS2(=O)=O	inactive
CCCc1cc(=O)[nH]c(=S)[nH]1	inactive

Test system: not listed separately
Experiment: CCTE_Shafer_MEA_dev_AB: CCTE's Alamar Blue Assay for Cytotoxicity in the Neural Network Formation Assay, Shafer Lab (AID 2284083);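 also: twelve days of exposure from plating with re-dosing on DIV 5 and 9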
Procedure, shortened: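 Primary rat cortical neurons on PEI-coated 48-well MEA plates, 1.5 x 10^5 cells/well in laminin drop; compound exposure from day 0 of plating for twelve days, renewed at medium changes on DIV 5 and 9. Viability read as resazurin reduction by fluorescence, relative to DMSO.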

Structure (SMILES)	outcome	AC50
Cc1cc(=O)[nH]c(=S)[nH]1	inactive	–
O=c1[nH]cc(F)c(=O)[nH]1	–	3.24 µM (active)
FC(F)(F)C(F)(F)C(F)(F)C(F)(F)C(F)(F)C(F)(F)CCI	inactive	–
OC[C@@H](O)[C@@H](O)[C@H](O)[C@H](O)CO	–	0.437 µM (active)
CC(C)c1ccc(C(=O)N=C(N)N)cc1S(C)(=O)=O	inactive	–
C=CCc1ccc(O)c(OC)c1	inactive	–
CC(=O)Oc1ccccc1C(=O)O	inactive	–
CCCc1cc(=O)[nH]c(=S)[nH]1	inactive	24.6 µM (active)

Reference: PubChem BioAssay (EPA / NIEHS)
